eIF4H inh: human eIF4H binding inhibitors, primary screen, translation initiation inhibitor project, biochemical, uHTS, fluorescence polarization | Eukaryotic translation initiation factor 4H (Homo sapiens), Q15056 | eIF4H fluorescence polarization binding assay | inhibition, % at 35 µM | 290,000 compounds, 0.94% hits | AID 2012, 2009;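 further: calls also rest on retests at 20 µM and on dose response follow-up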
PABP1 MLLE inh: inhibitors of PABP1 MLLE–PAM2 peptide binding, primary screen, biochemical, fluorescence polarization, FITC-PAM2, GST-MLLE. inhibition, % at 20 µM. 360,000 compounds, 0.36% hits. Polyadenylate-binding protein 1 (Homo sapiens), P11940; in the data active means inhibition above about 35%, passing the limit was not always enough
Target sequence (P11940 whole entry, looked up): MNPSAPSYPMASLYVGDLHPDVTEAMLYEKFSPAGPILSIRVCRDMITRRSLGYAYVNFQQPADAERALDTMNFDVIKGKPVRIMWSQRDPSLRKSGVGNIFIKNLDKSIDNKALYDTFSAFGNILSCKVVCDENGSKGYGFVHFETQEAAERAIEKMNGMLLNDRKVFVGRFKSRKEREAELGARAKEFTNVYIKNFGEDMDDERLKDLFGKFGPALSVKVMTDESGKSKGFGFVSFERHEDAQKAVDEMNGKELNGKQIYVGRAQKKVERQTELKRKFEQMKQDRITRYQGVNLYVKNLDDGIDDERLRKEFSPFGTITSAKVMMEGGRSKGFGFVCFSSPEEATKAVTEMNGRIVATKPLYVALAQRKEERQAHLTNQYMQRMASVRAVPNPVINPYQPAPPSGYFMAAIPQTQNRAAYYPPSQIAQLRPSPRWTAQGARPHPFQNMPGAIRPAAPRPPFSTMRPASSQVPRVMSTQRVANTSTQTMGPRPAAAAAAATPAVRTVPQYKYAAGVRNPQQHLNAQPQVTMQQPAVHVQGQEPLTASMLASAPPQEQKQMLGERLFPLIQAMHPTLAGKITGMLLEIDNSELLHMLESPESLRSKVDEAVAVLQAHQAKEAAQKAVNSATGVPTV
PABP FP inh: PABP poly(A) RNA binding inhibitors, primary screen, biochemical, fluorescence polarization, uHTS. Polyadenylate-binding protein 1 (Homo sapiens), P11940. calls only at 35 µM. 290,000 compounds, 1% hits. AID 2014, 2009;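 further: calls also rest on retests at 20 µM and on dose response follow-up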
eIF4E-4G inh: eIF4E–eIF4G protein interaction inhibitors, primary screen, biochemical, uHTS, TR-FRET, eIF4GI fragment. 220,000 compounds, 0.37% hits. Eukaryotic translation initiation factor 4E (Mus musculus) + Eukaryotic translation …. AID 782, 2007. TR-FRET eIF4E-eIF4GI(517-606) binding, 2 h. inhibition, % at 21.7 µM;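 active means inhibition above about 30%, limit read from the data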
14-3-3 Bad PPI: inhibitors of 14-3-3 zeta/Bad binding, primary screen, biochemical, TR-FRET, bovine 14-3-3 zeta | 14-3-3 protein zeta/delta (Bos taurus), P63103 | TR-FRET 14-3-3zeta/Dy647-pBad peptide displacement, 1 h | inhibition, % at 21.7 µM | 220,000 compounds, 0.71% hits | AID 781, 2007;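 active means inhibition above about 70%, limit read from the data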
Hits are given with their value; . = inactive; ? = inconclusive; / = no result given; + = active, no number; [ ] = remark or other dose. This is a sample that favours compounds with a hit; in the whole collection about 1.9% have one here. Unless noted, how the calls were made is not given here.

SMILES	eIF4H inh	PABP1 MLLE inh	PABP FP inh	eIF4E-4G inh	14-3-3 Bad PPI
C/C(=N\NC(=O)c1cc(O)ccc1O)c1cccc(NC(=O)c2ccc(Cl)cc2)c1	90.0	.	+	/	/
CS(=O)(=O)NCCSc1cc(C(F)(F)F)nc2ccccc12	64	.	+	.	.
CCCN(C(=O)CCSc1ccc(F)cc1)c1c(N)n(Cc2ccccc2)c(=O)[nH]c1=O	.	.	.	/	/
C=CCSc1nc(N2CCOCC2)c2c(c1C#N)CC(C)(C)N(C)C2	50	.	+	.	.
COc1ccccc1C(=O)NN1C(=O)/C(=C/c2cccn2C)SC1=S	.	/	+	.	.
CCC(=O)c1cn(CC(=O)Nc2ccccc2Cl)c2ccccc12	.	.	.	/	/
CCN(CC)CCOc1ccc(Br)cc1	.	.	.	.	.
Cc1cccc(NC(=O)CCc2nnc3ccc(NCc4ccco4)nn23)n1	80	.	.	/	/
CC(C)(C)c1ccc(-c2nnc(SCC(=O)c3ccc4c(c3)OCCO4)o2)cc1	.	.	.	.	87.1
CC1CCCN(CCOCCOc2ccc(Cl)cc2Br)C1 (centres undefined)	.	.	.	.	71.5
Cc1coc2c1C(=O)C(=O)c1c-2ccc2c(C)cccc12	78	.	+	.	.
O=C1CCCC2=C1C(c1ccc(Br)cc1)c1c([nH]c(=S)[nH]c1=O)N2 (centres undefined)	.	.	.	59	.
CCn1c(SCC(=O)N/N=C/C=C/c2ccco2)nc2ccccc21	?	.	.	.	.
Cc1cccn2c(=O)c3cc(C(=O)NCCCn4ccnc4)n(C)c3nc12	91	.	+	.	.
COC(=O)CCCC1=CC2=CC(=O)C(C)(OC(=O)c3cccs3)C(=O)C2=CN1Cc1ccc2c(c1)OCO2 (centres undefined)	.	.	.	.	.
Cc1cc(C)c(S(=O)(=O)/N=C2/C=C(Sc3ncn[nH]3)C(=O)c3ccccc32)cc1C	.	45	.	.	76[fluorescence artefact?]
O=C(COc1ccc(Cl)cc1Cl)Nc1cccnc1	.	.	.	.	.
CN1Cc2c(N3CCOCC3)nc(SCc3ccccc3)c(C#N)c2CC1(C)C	?	40	?	.	.
O=C1c2nc3cc(-c4ccco4)[nH]n3c(=O)c2CN1C1CCCCC1	50	.	+	.	.
COc1cccc(-n2c(SCC(=O)O)nnc2-c2cccnc2)c1	.	.	.	.	88
Cc1ccc(CNc2oc(C)nc2C#N)cc1	.	.	.	.	89
Cc1ccc(NC(=O)COC(=O)c2ccccc2F)cc1S(=O)(=O)N1CCCCC1	/	.	/	/	/
CC[N+](C)(CC)CCOC(=O)C(O)(c1ccccc1)C1CCCCC1 (centres undefined)	.	.	.	.	.
O=C(c1cccs1)N1CCCC(N2CCN(c3ccc(F)cc3)CC2)C1 (centres undefined)	.	.	.	/	/
O=C(c1ccc(Br)cc1)N1CCC(C(=O)N2CCN(Cc3ccccc3)CC2)CC1	.	.	.	/	/
SMILES	eIF4H inh	PABP1 MLLE inh	PABP FP inh	eIF4E-4G inh	14-3-3 Bad PPI
CNC(=O)C[C@@H]1C(=O)N(c2ccc(Br)cc2)CC1(C)C	/	.	/	/	/
CCN(C(=O)CSc1nnc(SC(C)C)s1)C1CCS(=O)(=O)C1 (centres undefined)	/	.	/	/	/
COc1ccc(S(=O)(=O)N(c2onc(C)c2Cl)S(=O)(=O)c2ccc(OC)c(OC)c2)cc1OC	.	.	.	.	78
COC(=O)C1=C(C)NC(=O)C1(NC(=O)c1cccnc1)C(F)(F)F (centres undefined)	.	.	.	.	.
COc1cc(/C=N/Nc2nc(=O)[nH]nc2C)cc([N+](=O)[O-])c1O	.	.	.	.	.
CC(=O)C(Sc1nccc(-c2cccs2)n1)C(C)=O	.	36	.	.	.
CC(=O)Nc1ccc(S(=O)(=O)Nc2cccc(NC(=O)c3ccco3)c2)cc1	.	.	.	.	.
CN(Cc1ccc(F)cc1)S(=O)(=O)c1nnc(NC(=O)c2ccccc2)s1	.	.	.	/	/
COC(=O)C1=C(C(=O)OC)[C@@H]2Nc3ccccc3[C@@]23C[C@@H](C(=O)OC)N=C3N1	.	.	.	.	.
Cc1ccnc(SC2CC(=O)N(c3ccc([N+](=O)[O-])cc3)C2=O)n1 (centres undefined)	.	39.1	.	/	/
Cc1cc(C(=O)CC#N)c(C)n1-c1ccc(OC(F)F)cc1	.	.	.	.	.
COc1ccccc1NC(=O)COC(=O)C1CC2CCCC(C1)C2=O (centres undefined)	/	.	/	/	/
O=C1c2ccccc2C(=O)c2c(/C=C/N3CCCCC3)ccnc21	/	43	/	/	/
CCC(=NCCc1ccc(OC)c(OC)c1)c1ccccc1O	.	.	.	/	/
CCCCn1c(N)c(N(CC(C)C)C(=O)CSc2ccc3c(c2)OCCO3)c(=O)[nH]c1=O	/	.	/	/	/
COCc1n[nH]c(=S)n1-c1ccccc1	.	.	.	.	.
COc1ccc(NC(=O)CCc2nnc3ccc(NCc4ccco4)nn23)cc1	.	.	.	/	/
Cc1cccc(-c2n[nH]c(=S)n2/N=C/C=C/c2ccco2)c1	85	.	+	.	.
Cc1occc1-c1nnc(SCC(=O)Nc2ccccn2)o1	.	.	.	.	.
S=C(NCc1ccncc1)Nc1ccc(Br)cc1Cl	.	.	.	/	/
Cc1nc2cc(NC(=O)c3ccco3)ccc2n1C	.	.	.	/	/
CCOC(=O)C1=C(C)NC(=O)NC1c1c(C)nn(-c2ccccc2)c1Cl (centres undefined)	.	.	.	.	93
COC(=O)c1c(C)c2c(C)cc3ccccn3c-2c1C(=O)OC	?	.	?	.	.
CC1CCN(c2nc3c(c(=O)[nH]c(=O)n3C)n2CC(C)CSc2nnnn2-c2ccccc2)CC1 (centres undefined)	.	.	+	.	.
CC(C)CNC(=O)Cn1c(=O)c2c(ncn2CC(C)C)n(Cc2ccccc2)c1=O	.	.	.	.	90
SMILES	eIF4H inh	PABP1 MLLE inh	PABP FP inh	eIF4E-4G inh	14-3-3 Bad PPI
C/C(=N\NC(N)=O)c1cccc(Cl)c1	.	.	.	.	75.2[fluorescence artefact?]
CC[N+](C)(CC)CCC(c1ccccc1)C1CCCCC1 (centres undefined)	.	.	+	/	/
Cc1nn(-c2ccc(Cl)cn2)c2c1C(=O)CC(C)(C)C2Br (centres undefined)	/	.	/	/	/
O=C(O)C1CCCCC1C(=O)Nc1nc(-c2ccc(Cl)s2)cs1 (centres undefined)	76	.	+	.	.
Cc1ccc(CN2CCN(Cc3ccccc3C(F)(F)F)CC2)cc1	.	.	.	.	80.5
COC(=O)CCNC(=O)CCc1ccc(S(=O)(=O)N2CCCCCC2)cc1	/	.	/	/	/
Cc1cc(NC(=O)CSCC(=O)N(C)Cc2ccc(Cl)c(Cl)c2)no1	.	.	+	/	/
Cc1cccc(NC(=O)COC(=O)c2n[nH]c3ccccc23)c1C	/	.	/	/	/
OCC#CCSc1nnc(-c2ccc(Br)cc2)o1	.	.	.	.	.
C=CCn1c(SCC(=O)NC(=O)NCc2ccco2)nc2sc(CC)cc2c1=O	83.7	.	+	.	.
CCCN1CCN(CC(O)COC(c2ccc(OC)cc2)c2ccc(OC)cc2)CC1 (centres undefined)	.	.	.	/	/
COc1ccccc1CNC(=O)COC(=O)CCN1C(=O)C2CC=CCC2C1=O (centres undefined)	/	.	/	/	/
C/C(=N\NC(=O)Cc1csc(N2CCOCC2)n1)c1ccccc1	.	.	.	.	.

Screening data as filed in PubChem BioAssay.
